{
  "source": "paper PMC5540273",
  "about": "(PLoS ONE, 2017);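 further: KINOMEscan kinase panel screen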",
  "data": [
    {"test_system": "FLT3", "details": "concentration: 1 μM, replicates: in singlicate; n = 1", "units": {"%Inh": "%"}, "values": [
      {"smiles": "O=C(Nc1ccccc1F)NC1CCN(c2ccnc(Nc3ccc(F)cc3)n2)CC1", "note": "[GSK1379800]", "%Inh": 0},
      {"smiles": "COc1cccc(C2=C(Nc3ccc(Cl)c(C(=O)O)c3)C(=O)NC2=O)c1", "note": "[SB-390769]", "%Inh": 0},
      {"smiles": "O=c1[nH]cc(-c2ccc(N3CCOCC3)cc2)c2sc(-c3cn[nH]c3)cc12", "note": "[GSK2276055]", "%Inh": 0},
      {"smiles": "COc1ccc(Nc2nccc(NCCNC(=O)c3cc4ccccc4s3)n2)cc1", "note": "[GSK1379896]", "%Inh": 0},
      {"smiles": "O=C(Nc1cccc(-c2nn3ccccc3c2-c2ccnc(Nc3cccc(C(F)(F)F)c3)n2)c1)c1c(F)cccc1F", "note": "[GSK292658]", "%Inh": 62},
      {"smiles": "COc1cccc(-c2ccc3c(NC(=O)C4CC4)n[nH]c3n2)c1", "note": "[SB-710903]", "%Inh": 0},
      {"smiles": "Cc1cccc(Nc2nc(N[C@H]3CCNC3)ncc2C(N)=O)c1.Cl", "note": "[GSK2197149]", "%Inh": 80},
      {"smiles": "Fc1ccc(-c2ncn(C3CCNCC3)c2-c2ccnc(Oc3ccc(-c4ccccc4)cc3)n2)cc1", "note": "[SB-245391]", "%Inh": 14},
      {"smiles": "O=C(NC1CCN(c2ccnc(Nc3ccc(F)cc3)n2)C1)c1cc2ccccc2s1", "note": "(stereo not shown) [GSK1379716]", "%Inh": 0},
      {"smiles": "COc1cccc(C(=O)Nc2cccc(Oc3ccc4nc(NC(=O)C5CC5)cn4n3)c2)c1", "%Inh": 89},
      {"smiles": "Cl.NC(=O)c1cccc(Nc2nccc(Nc3ccc(Oc4c(Cl)cccc4Cl)c(Cl)c3)n2)c1", "note": "[GW659009]", "%Inh": 33},
      {"smiles": "O=C(Nc1n[nH]c2cc(-c3ccoc3)ccc12)C1CC1", "note": "[SB-738481]", "%Inh": 91.8},
      {"smiles": "Cl.c1ccc(-c2ccc3c(Nc4ccc5[nH]ccc5c4)ccnc3c2)nc1", "note": "[GW440138]", "%Inh": 0},
      {"smiles": "COc1ccc(-c2coc3ccc(-c4nnc(SCc5ccc(OC)c(C(F)(F)F)c5)o4)cc23)cc1", "%Inh": 10},
      {"smiles": "COc1cc2c(cc1OCCN1CCNCC1)ncc1c3ccc(C#N)cc3[nH]c21", "%Inh": 98.5},
      {"smiles": "CN(c1ccc(NC(=O)Nc2cc(C(F)(F)F)ccc2F)cc1)c1ccnc(Nc2ccc(S(N)(=O)=O)cc2)n1", "note": "[GW809893]", "%Inh": 98.6},
      {"smiles": "Cn1cc(-c2ccc3c(c2)CCN3C(=O)Cc2cccc(F)c2)c2c(N)ncnc21", "note": "[GSK2603358]", "%Inh": 66},
      {"smiles": "CN(C)Cc1ccc(-c2ccc3c(Nc4ccc(Oc5ccccn5)cc4)ccnc3c2)o1", "note": "[GW567148]", "%Inh": 95.5},
      {"smiles": "c1ccc(-c2n[nH]cc2Nc2ccnc3ccccc23)nc1", "note": "[GW694077]", "%Inh": 12},
      {"smiles": "COc1ccc(CNC(=O)NC2CCN(c3ccnc(Nc4ccc(F)cc4)n3)CC2)cc1", "note": "[GSK1379788]", "%Inh": 0},
      {"smiles": "COc1cc(Nc2nccc(-c3c(-c4cccc(NC(=O)c5c(F)cccc5F)c4)nn4ncccc34)n2)cc(OC)c1OC", "note": "[GSK327238]", "%Inh": 96.1},
      {"smiles": "CCCCc1nn2ncccc2c1-c1ccnc(Nc2ccc(N3CCN(C)CC3)cc2)n1", "note": "[GW684941]", "%Inh": 99.5},
      {"smiles": "CC(C)c1nc(-c2cccc(NS(=O)(=O)c3c(F)cccc3F)c2F)c(-c2ccnc(Nc3ccc(N4CCOCC4)nc3)n2)s1", "note": "[GSK2008607]", "%Inh": 70},
      {"smiles": "NCCCC(NC(=O)c1cc(Br)c(-c2ccnc3[nH]ccc23)s1)c1ccccc1.O=C(O)C(F)(F)F.O=C(O)C(F)(F)F", "note": "(stereo not shown) [GSK1287544]", "%Inh": 83},
      {"smiles": "CN(C)S(=O)(=O)c1cc(-c2ccc3nccc(-c4cccc(S(N)(=O)=O)c4)c3c2)cnc1N", "note": "[GSK1669921]", "%Inh": 1}
    ]}
  ]
}
